From the supplement of paper PMC10811239

system: LEGO organoid PT (PTEN-/-; TP53-/-); assay: bioluminescence (viable cell) signal fold change after vs before treatment, normalised to DMSO (ratio); higher = more tumour cell growth / less inhibition; conditions: 10 µM; treatment time 6 days
Protocol: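 Luc2-labelled iPSC-derived glioblastoma-like organoids (LEGOs, genotypes PT = PTEN-/-;TP53-/-, PTCC = plus CDKN2A/B-/-, PTN = plus NF1-/-) were treated with 10 uM drug for 6 days (applied every other day) at 37 C. Bioluminescence imaging was done before treatment and 2 days after the last dose. BLI signals were normalised to the DMSO control on the same day and then to the pre-treatment signal (N=3).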

Row | SMILES | bioluminescence
1 | C[C@@H](O[C@H]1OCCN(Cc2nc(=O)[nH][nH]2)[C@H]1c1ccc(F)cc1)c1cc(C(F)(F)F)cc(C(F)(F)F)c1 [Aprepitant] | 0.86
2 | CCCCCCCCc1ccc(CCC(N)(CO)CO)cc1.Cl [Fingolimod hydrochloride] | 1.07
3 | CC/C(=C(/CC)c1ccc(O)cc1)c1ccc(O)cc1 [Diethylstilbestrol] | 1.01
4 | Cc1ccccc1C(OCCN(C)C)c1ccccc1.O=C(O)CC(O)(CC(=O)O)C(=O)O (stereo not given) [Orphenadrine Citrate] | 0.847
5 | NC(=O)c1cn(Cc2c(F)cccc2F)nn1 [Rufinamide] | 0.54
6 | COc1cc2ncnc(Nc3ccc(F)c(Cl)c3)c2cc1NC(=O)/C=C/CN1CCCCC1 [Dacomitinib] | 0.37
7 | C=CC(=O)Nc1cc(Nc2nccc(-c3cn(C)c4ccccc34)n2)c(OC)cc1N(C)CCN(C)C [Osimertinib] | 0.644
8 | CCN(CC)C(=O)[C@@]1(c2ccccc2)C[C@H]1CN.Cl [Milnacipran ((1S-cis) hydrochloride)] | 0.856
9 | CC(=O)c1c(C)c2cnc(Nc3ccc(N4CCNCC4)cn3)nc2n(C2CCCC2)c1=O.O=S(=O)(O)CCO [Palbociclib Isethionate] | 3.4
10 | COc1ccc(Cl)cc1C(=O)NCCc1ccc(S(=O)(=O)NC(=O)NC2CCCCC2)cc1 [Glyburide] | 2.23
11 | Nc1nc2ccc(OC(F)(F)F)cc2s1 [Riluzole] | 0.939
12 | CCC1(c2ccccc2)C(=O)NCNC1=O [Primidone] | 0.985
13 | CS(=O)(=O)c1cccc(C[C@H](NC(=O)c2c(Cl)cc3c(c2Cl)CCN(C(=O)c2ccc4ccoc4c2)C3)C(=O)O)c1 [Lifitegrast] | 1.49
14 | NC(CO)(CO)CO.O=C(c1ccccc1)c1ccc2n1CCC2C(=O)O (stereo not given) [Ketorolac tromethamine salt] | 1.75
15 | C[N+](C)(C)CCO.[Cl-] [Choline chloride] | 1.48
16 | CN(C)CCc1c[nH]c2ccc(CS(=O)(=O)N3CCCC3)cc12.O=C(O)CC(O)C(=O)O [Almotriptan Malate] | 1.74
17 | CNC(=O)c1cc(Oc2ccc(NC(=O)Nc3ccc(Cl)c(C(F)(F)F)c3)cc2)ccn1 [Sorafenib] | 0.335
18 | COc1cc2ncnc(Nc3ccc(F)c(Cl)c3)c2cc1OCCCN1CCOCC1 [Gefitinib] | 1.78
19 | O=c1[nH]c(=O)n(C2CCCO2)cc1F (stereo not given) [Tegafur] | 1.04
20 | C[C@]12CC[C@@H]3c4ccc(O)cc4CC[C@H]3[C@@H]1CC[C@@H]2O [Estradiol] | 0.389

Row | SMILES | bioluminescence
21 | C[C@@H](c1ncncc1F)[C@](O)(Cn1cncn1)c1ccc(F)cc1F [Voriconazole] | 0.515
22 | CCN(CC)CCNC(=O)c1cc(Cl)c(N)cc1OC [5-Chloro-2-methoxyprocainamide] | 1.1
23 | NC(=O)OCC(COC(N)=O)c1ccccc1 [Felbamate] | 0.699
24 | CC(=O)OCC(=O)[C@@]1(O)CC[C@H]2[C@@H]3CCC4=CC(=O)C=C[C@]4(C)[C@H]3[C@@H](O)C[C@@]21C [Prednisolone-21-acetate] | 0.578
25 | CCN(CC)CC(=O)Nc1c(C)cccc1C [Xylocaine] | 1.02
26 | CC(C)c1nc(CN(C)C(=O)N[C@H](C(=O)N[C@@H](Cc2ccccc2)C[C@H](O)[C@H](Cc2ccccc2)NC(=O)OCc2cncs2)C(C)C)cs1 [Ritonavir] | 1.3
27 | C[C@@](Cc1ccc(O)c(O)c1)(NN)C(=O)O.O [Carbidopa Hydrate] | 0.415
28 | Cl.Cc1ccsc1\C(=C\CCN1CCC[C@H](C1)C(O)=O)c1sccc1C [Tiagabine hydrochloride] | 1.04
29 | CN1CCN2c3ncccc3Cc3ccccc3C2C1 (stereo not given) [Mirtazapine] | 1.1
30 | N#Cc1ccc2[nH]cc(CCCCN3CCN(c4ccc5oc(C(N)=O)cc5c4)CC3)c2c1 [Vilazodone] | 0.812
31 | CN(C)CC(c1ccc(O)cc1)C1(O)CCCCC1.O=C(O)CCC(=O)O (stereo not given) [Desvenlafaxine succinate hydrate] | 1.67
32 | CN(C)CCC=C1c2ccccc2COc2ccccc21.Cl [Doxepin hydrochloride] | 1.71
33 | COc1cc(Nc2c(C#N)cnc3cc(OCCCN4CCN(C)CC4)c(OC)cc23)c(Cl)cc1Cl [Bosutinib] | 1.24
34 | CC(=O)OCC(=O)[C@@]1(O)[C@H](C)C[C@H]2[C@@H]3CCC4=CC(=O)C=C[C@]4(C)[C@@]3(F)[C@@H](O)C[C@@]21C [Dexamethason acetate] | 1.76
35 | Cn1c(=O)c2[nH]cnc2n(C)c1=O [Theophylline] | 0.849
36 | CN1C(=O)OC(C)(C)C1=O [Trimethadione] | 0.57
37 | Cc1cc(C)cc(OCC2CNC(=O)O2)c1 (stereo not given) [Metaxalone] | 1.24
38 | Cl.OC(CCN1CCCCC1)(c1ccccc1)C1CCCCC1 (racemic) [DL-trihexyphenidyl hydrochloride] | 1.67
39 | CCCNS(=O)(=O)Nc1ncnc(OCCOc2ncc(Br)cn2)c1-c1ccc(Br)cc1 [Macitentan] | 1.16
40 | CS(=O)(=O)O.Cc1ccc(NC(=O)c2ccc(CN3CCN(C)CC3)cc2)cc1Nc1nccc(-c2cccnc2)n1 [Imatinib Mesylate] | 0.751
